In the library only some 17% were active in any assay of this set; here they are far more common.
HT1080-NT tox = qHTS for induction of synthetic lethality in tumor cells producing 2HG: qHTS for the HT-1080-NT fibrosarcoma cell line; HT-1080-NT fibrosarcoma viability, CellTiter-Glo ATP luminescence, 48 h; Potency, µM (doses to about 46.1 µM), actives largely listed as cytotoxic; 360,000 compounds, 1.6% hits;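 also: NT is the 2HG producing partner of a matched IDH1 knockdown line; nearly all actives have a fitted effect of over 55% in size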
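Luminescent CellTiter-Glo readout after 48 hours of compound exposure at 37 degrees C defined viability of HT-1080-NT cells. Activity was normalized to DMSO wells and cell-free media wells; concentration-response curves were fitted and assigned curve classes.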
TGFb SMAD3 inh = qHTS for Inhibitors of TGF-b | HepG2 CAGA-GFP TGF-b/SMAD3 reporter, GFP fluorescence, 18 h; TGF-beta stimulated, 500 pg/mL final | Potency, µM (top dose mostly 46.1 µM), hits mostly inhibitors | 410,000 compounds, 1.2% hits | AID 588855, 2011; also: nearly all actives have a fitted effect of over 65% in size
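HEPG2 CAGA-GFP, 1000 cells/well; 2 h settle, 37 C; cpd via pin tool; TGF-b 500 pg/mL final; 18 h, 37 C; GFP imaging ex488/em500-530; %Activity normalised to -TGF-b and +DMSO controls; CRC fit, curve class.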
HepG2 tox = qHTS for Inhibitors of TGF-b: Cytotox Counterscreen. Potency, µM (titrated, usually from 46.1 µM), hits mostly cytotoxic. 410,000 compounds, 0.76% hits. HepG2 CAGA-GFP viability, ATP luminescence, 18 h. AID 588856, 2011
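HepG2 CAGA-GFP cells (1000/well, DMEM with 1% FBS) received compound, then TGF-beta at 500 pg/mL final, and were incubated 18 hours at 37 degrees C. Viability was read by CellTiter-Glo luminescence. Media-only wells were set as complete cell-killing and DMSO as no toxicity.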
DT40 TDP1 no CPT = qHTS for Inhibitors of human tyrosyl-DNA phosphodiesterase 1 (TDP1): qHTS in cells in absence of CPT. DT40 Tdp1-/- hTDP1 cells, no CPT, ATP luminescence, 48 h. Potency, µM (top dose mostly 46.2 µM), actives largely listed as inhibitors. 420,000 compounds, 15% hits. AID 686978, 2013; also: nearly all actives have a fitted effect of over 55% in size
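Camptothecin absent (DMSO only). Human TDP1-complemented DT40 knockout cells, 400 cells/well, 37 °C for minimum 48 hr; ATP measured via CellTiter-Glo, 30 min dark incubation, luminescence.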
HT1080 IDH1KD tx = qHTS for induction of synthetic lethality in tumor cells producing 2HG: qHTS for the HT-1080-IDH1KD cell line; 360,000 compounds, 2% hits; HT-1080 IDH1 knockdown viability, ATP luminescence, 48 h; Potency, µM (series often up to 46.1 µM), hits mostly cytotoxic; AID 686971, 2013
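Assay cells: HT-1080 with IDH1 knockdown, 750 per well, RPMI/5% FBS. Exposure: 48 h at 37 °C following 2 h pre-incubation. Read: CellTiter-Glo luminescence; fitted concentration-response, curve class assigned.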
TDP1 cell CPT = qHTS for Inhibitors of human tyrosyl-DNA phosphodiesterase 1 (TDP1): qHTS in cells in presence of CPT. 420,000 compounds, 12% hits. chicken DT40 Tdp1-/-;hTDP1 cells + 20 nM CPT, ATP luminescence, 48 h. Potency, µM (series often up to 46.2 µM), usual class: inhibitors. AID 686979, 2013; also: nearly all actives have a fitted effect of over 55% in size
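Chicken DT40 Tdp1-/- cells stably complemented with human TDP1 were seeded at 400 cells/well in medium containing 20 nM camptothecin, exposed to pin-transferred compounds, and grown at 37 °C for at least 48 hr. Viability was read as ATP luminescence.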
Hits are given with their value; n = inactive; u = inconclusive; x = not tested or not shown; [ ] = another dose, or the depositor's remark. Calls follow the shape of the dose curve; as a rule, active = well fitted curve in the direction sought with a large enough effect; inconclusive = small, poorly fitted or top-dose-only effect, or another doubt; inactive = no such curve, though single readings can be large; an effect the other way counts as inactive or inconclusive.

SMILES | HT1080-NT tox | TGFb SMAD3 inh | HepG2 tox | DT40 TDP1 no CPT | HT1080 IDH1KD tx | TDP1 cell CPT
Cc1cc2[nH]c3c(c[n+](C)c4ccccc34)c2cc1C | u | u | 10µM | 1.6µM | 21µM | n
O=C(c1cc(COc2c(F)cccc2F)on1)N1CCN(C2CCCCC2)C(=O)C1 | n | n | n | u | n | u
COc1cc(/C=C2\SC(=O)NC2=O)ccc1Oc1cnccn1 | n | u | n | n | n | n
O=C(NCCC1=CCCCC1)C(=O)NCC(c1ccco1)N1CCN(c2ccccc2F)CC1 (stereo not drawn) | n | n | n | u | n | u
COc1ccc(-n2c(C)cc(/C=C3\SC(=O)NC3=O)c2C)cc1 | n | n | n | n | n | n
CC1(C)Cc2nc3sc4c(SCC(=O)NCc5ccco5)ncnc4c3cc2CO1 | u | n | n | 2.31µM | 2.59µM | 2.06µM
CCOC(=O)c1c(NC(=O)C(C)Sc2nnc(C)c(=O)[nH]2)sc2c1CCCC2 (stereo not drawn) | n | u | n | n | n | n
COc1ccc(Cl)cc1N(CC(=O)NC(C)(C)C)S(=O)(=O)c1ccc(C)c([N+](=O)[O-])c1 | n | n | n | 21µM | n | 16µM
COc1ccc(S(=O)(=O)N(C)C[C@@H]2OCCCC[C@H](C)Oc3ccc(NC(=O)Nc4ccc(C(F)(F)F)cc4)cc3C(=O)N([C@H](C)CO)C[C@H]2C)cc1 | n | n | n | 7.31µM | n | n
Cc1c(C(=O)O)[nH]c2c1C(=O)CC(c1ccc(C(C)(C)C)cc1)C2 (stereo not drawn) | n | n | n | n | n | n
Cc1ccc(Nc2nc3ccccc3[nH]2)nc1 | n | n | n | 16.4µM | n | u
Cc1nc2ccccc2cc1OCc1ccccc1 | n | n | n | 16.4µM | n | 11.6µM
COc1ccccc1Nc1ccc(NC(=O)c2cccc([N+](=O)[O-])c2C)cc1 | n | u | n | 18µM | n | u
N#Cc1c(-c2ccccc2)cc(-c2ccccc2)nc1SCC(O)CS(=O)(=O)Cc1ccc(Cl)cc1 (stereo not drawn) | x | n | n | 3.26µM | x | 8.2µM
COc1ccc(NC(=O)c2cccc(S(=O)(=O)N(C)c3ccccc3)c2)cn1 | n | n | n | 16µM | n | 16µM
CCOC(=O)c1c(C)[nH]c(CCC(=O)Nc2ccccc2C(F)(F)F)c1C | x | n | n | u | x | u
COC(=O)[C@]1(CC(C)C)N[C@H](c2ccc(-c3ccc(C(C)=O)cc3)cc2)[C@@H]2C(=O)N(C)C(=O)[C@@H]21 | n | n | n | u | n | n
CC1CC(C)(C)NC(=S)N1CCC(=O)N1CCc2ccccc21 (stereo not drawn) | n | u | n | u | n | u
COc1ccc(N(CC(=O)Nc2ccc(C)c(C)c2)S(=O)(=O)c2ccc(C)cc2)cc1OC | x | n | n | n | x | n
CC(C)c1cc(C(=O)O)n(-c2ccccc2)n1 | n | n | n | n | u | n
CCN(c1ccccc1)S(=O)(=O)c1ccc(N2CCN(c3ccc(O)cc3)CC2)nc1 | n | u | n | 14.6µM | n | u
Cc1ccc(NC(=O)CCSCCc2ccccn2)cc1 | n | n | n | n | n | n
Cc1ccc(C)c(Nc2nc3c(S(=O)(=O)c4ccc(C(C)C)cc4)nnn3c3ccsc23)c1 | x | n | n | 21µM | x | 15µM
CC(C)OC(=O)c1cc2c(OCC(O)CNC(C)(C)C)cccc2[nH]1 (stereo not drawn) | x | x | x | n | x | u
O=S(=O)(c1cccc(F)c1)N1CCN(Cc2cc3c(cc2Br)OCCO3)CC1 | n[9.24 µM] | u | n | u | u | u
SMILES | HT1080-NT tox | TGFb SMAD3 inh | HepG2 tox | DT40 TDP1 no CPT | HT1080 IDH1KD tx | TDP1 cell CPT
CCOC(=O)C1=NNC(C(=O)c2ccc(Cl)cc2)C1c1ccc(OC)cc1 (stereo not drawn) | n | n | n | 18µM | n | u
CCC(C(=O)NCCCN1CCOCC1)n1c2ccccc2c2nc(=O)cc(C)n21 (stereo not drawn) | n | n | n | n | n | n
COc1ccc2c(c1)c1c(n2C)[C@@H]2CC=C(CO)[C@@H](C1)N2C | n | n | n | n | n | n
CCCCOc1ccccc1C1NC(=O)CCC1[N+](=O)[O-] (stereo not drawn) | n | u | n | n | n | n
COc1cc(-c2nnc(SCC(=O)N3c4ccccc4Sc4ccccc43)o2)cc(OC)c1OC | n | n | n | 8.2µM | n | u
Cc1ccccc1NC(=O)CSc1nc2c(c(=O)n(C)c(=O)n2C)n1Cc1ccccc1F | x | n | n | n | x | n
Cc1cccc(COC[C@H](Cc2ccccc2)N2CCN(C(=O)c3ccc(Cl)c(Cl)c3)CCC2=O)c1 | u | x | x | u | 16µM | u
COc1ccc(C(=O)C[n+]2cc(Br)cc(Br)c2)cc1 | x | n | n | n | x | n
COc1ccc(N2CCN(C(=O)CSc3nnc4n3C(C)(C)Cc3ccccc3-4)CC2)cc1 | n | n | n | 21µM | n | u
Cc1cc(C)c2c(CC(=O)Nc3ccc(S(=O)(=O)N4CCCCC4)cc3)coc2c1 | x | u | n | 10.3µM | x | 20.6µM
Cc1cc(C)c2c(=O)n(CC(=O)NC3CCCC3)sc2n1 | n | n | n | 4.1µM | n | 2.9µM
CCc1nc2ccc(C(=O)N3CCN(C)CC3)cn2c1N(C)CCC(C)C | n | n | n | u | n | u
Cc1cccc(-n2c(=O)c3c(c4cc(C)ccc4n3C)n(Cc3ccccc3F)c2=O)c1 | x | n | n | u | x | n
Cc1cc(C(=O)CN2C(=O)C(=O)N(Cc3ccccc3)C2=O)c(C)n1Cc1ccccc1 | n | n | n | u | n | u
O=C(NCC(c1ccco1)N1CCN(c2ccccc2F)CC1)c1ccc2c(c1)OCO2 (stereo not drawn) | n | n | n | 18.4µM | u | u
CC(C)(C)n1ncc2c(=O)n(Cc3ccc(Cl)cc3C(F)(F)F)cnc21 | x | n | n | x | x | x
O=C(NCc1nnc2n1CCN(C(=O)/C=C/c1ccccc1)CC2)c1cccc(F)c1 | x | x | x | n | x | n
COCCCn1c(-c2ccco2)nc2ccccc2c1=O | n | n | n | n | n | n
Cc1ccc(CSc2nc3cccnc3n2Cc2nc(-c3ccccc3F)oc2C)cc1 | x | u | n | 3.7µM | x | 4.6µM
COCCn1cnc2c1c(=O)n(Cc1ccc(C#N)cc1)c(=O)n2Cc1ccccc1 | n | n | n | n | n | n
N[C@@H](C(=O)O)c1ccc(C(=O)O)c(C(=O)O)c1 | x | x | x | n | x | n
CN(C)c1ccc(/C=N/NC(=O)CN(c2cccc(Cl)c2)S(C)(=O)=O)cc1Br | u | u | n | 16µM | u | 26µM
COc1ccc(Oc2nc3c(c(=O)n(Cc4ccc(Br)cc4)c(=O)n3C)n2C)cc1 | x | n | n | u | x | n
O=C1N=c2ccccc2=C1c1sc(=S)n(NC(=O)c2ccccc2)c1O | n | u | n | u | n | 18µM
CSc1nn(CC(=O)Nc2ccc(C)cc2C)c(N)c1S(=O)(=O)c1ccc(Cl)cc1 | x | u | n | u | x | u

Compound activity (PubChem BioAssay)
